Here are results for 17 compounds from PMC5540273 (PLoS ONE, 2017).

“And” between values parts separate entries of the source, which are not always exact repeats. Equal entries are not always repeated. Where two headings read alike, the source gives them in different places.

One assay relates to GRK4. The settings on record: concentration: 1 μM, replicates: in singlicate, n = 1.
For another assay, the system named is GRK7. The settings on record: concentration: 1 μM, replicates: in singlicate, n = 1.
The subject of another assay is GSK3A. The settings on record: concentration: 1 μM, replicates: in singlicate; n = 1.
In a further assay the test system is GSK3B. The settings on record: n = 1.
A further assay has as its system T1, HASPIN.
T1 construct: gene GSG2
The settings on record: concentration: 1 μM, replicates: in singlicate, n = 1.

The next assay concerns HCK. The settings on record: concentration: 1 μM, replicates: in singlicate; n = 1.
For the next assay, the system named is HIPK1. The settings on record: concentration: 1 μM, replicates: in singlicate, n = 1.
The test system of another assay is HIPK2. The settings on record: concentration: 1 μM, replicates: in singlicate, n = 1.
A further assay relates to HIPK3. The settings on record: concentration: 1 μM, replicates: in singlicate, n = 1.
Another assay deals with HIPK4. The settings on record: concentration: 1 μM, replicates: in singlicate, n = 1.
Where [1] appears, read: concentration: 1 μM, replicates: in singlicate.
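Further: KINOMEscan kinase panel screen.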

As to `Cc1cccc(Cn2ccn3c(=O)cc(N4CCOCC4)nc23)c1` [GSK2297542], the “%Inh” value amounted to 0% in the assay on GRK4; 0% with GRK7; 10% with GSK3A; 3% in the assay with GSK3B (setting [1]); 0% with HASPIN; 0% in the assay on HCK. In addition, the “%Inh” value in the assay on HIPK1 was determined as 28%; in the assay on HIPK2, 0%; in the assay on HIPK3, 30%; with HIPK4, 15%.

Turning to `CN(C1=C(c2ccccc2)C(=O)NC1=O)c1ccccc1` [SB-334860], the “%Inh” value with GRK4 worked out at 0%; in the assay on GRK7, 0%; in the assay with GSK3A it was 13%; in the assay on GSK3B (1 µM) it was 0%; in the assay with HASPIN, 0%; with HCK it was 0%. In addition, the “%Inh” value in the assay on HIPK1 was 3%; in the assay on HIPK2 it was 0%; in the assay with HIPK3, 15%; in the assay with HIPK4, 2%.

`Fc1ccc(-c2ncn(CCCN3CCOCC3)c2-c2cccnc2)cc1` [SB-211743]: the “%Inh” value amounted to 14% with GRK4; 0% in the assay with GRK7; 24% in the assay on GSK3A; 20% in the assay with GSK3B (setting [1]); 41% with HASPIN; 34% in the assay with HCK. Moreover, the “%Inh” value with HIPK1 came out at 38%; in the assay on HIPK2, 0%; with HIPK3 it was 18%; in the assay on HIPK4 it was 4%.

Take `CN(C(=O)c1ccc(-c2cc(-c3c[nH]nc3-c3ccccn3)ccn2)cc1)C1CCOCC1` [GW810083]: the “%Inh” value is 4% with GRK4; 0% in the assay on GRK7; 0% in the assay on GSK3A; 4% in the assay on GSK3B (setting [1]); 0% with HASPIN; 0% with HCK. In addition, the “%Inh” value in the assay on HIPK1 was found to be 22%; with HIPK2, 25%; in the assay on HIPK3, 0%; in the assay on HIPK4 it was 0%.

In the case of `CCCCCc1nc2c(N)ncnc2n1CCCCC` [SKF-97255], the “%Inh” value is on record as 21% in the assay on GRK4; 0% with GRK7; 0% in the assay on GSK3A; 34% in the assay on GSK3B (setting [1]); 2% in the assay with HASPIN; 26% in the assay with HCK. For the same compound, the “%Inh” value in the assay on HIPK1 turned out to be 43%; in the assay with HIPK2, 0%; in the assay with HIPK3, 13%; in the assay with HIPK4, 1%.

In the case of `Cc1nnc(-c2ccc3ncc(-c4ccc(S(C)=O)cc4)n3c2)o1` (centres unmarked), the “%Inh” value in the assay with GRK4 is 0%; in the assay on GRK7 it was 16%; in the assay on GSK3A, 1%; in the assay with GSK3B (setting [1]), 1%; in the assay with HASPIN, 30%; in the assay on HCK it was 0%. Also, the “%Inh” value is given as 21% with HIPK1, 40% in the assay with HIPK2, 16% in the assay on HIPK3 and 5% with HIPK4.

For the compound `COC(=O)Nc1nc2cc(Oc3ccc(NC(=O)Nc4cc(F)ccc4F)cc3)ccc2[nH]1.Cl` [GW701424], the “%Inh” value is on record as 0% with GRK4; 0% with GRK7; 3% in the assay on GSK3A; 11% in the assay with GSK3B (setting [1]); 0% with HASPIN; 6% in the assay on HCK. The “%Inh” value with HIPK1 was determined as 0%; in the assay with HIPK2 it was 0%; with HIPK3 it was 5%; in the assay on HIPK4, 29%.

`Cc1c2ccc(N(C)c3ccnc(Nc4cccc(S(N)(=O)=O)c4)n3)cc2nn1Cc1ccccc1.Cl.Cl` [GW787226]: the “%Inh” value with GRK4 stood at 21%; with GRK7 it was 0%; with GSK3A, 0%; in the assay on GSK3B (setting [1]) it was 0%; with HASPIN, 0%; with HCK, 91.7%. The “%Inh” value in the assay with HIPK1 amounted to 23%; with HIPK2, 0%; in the assay with HIPK3 it was 0%; with HIPK4, 0%.

Turning to `O=C(Nc1n[nH]c2cc(-c3cccc(F)c3)ccc12)C1CC1` [SB-735464], the “%Inh” value in the assay on GRK4 is 38%; in the assay with GRK7 it was 6%; in the assay with GSK3A, 43%; in the assay with GSK3B (1 µM), 22%; in the assay on HASPIN, 30%; in the assay on HCK, 0%. The “%Inh” value in the assay with HIPK1 turned out to be 7%; in the assay on HIPK2, 22%; in the assay on HIPK3, 31%; in the assay with HIPK4 it was 9%.

As for `Cc1nnc(-c2ccc3occ(-c4ccc(C(C)O)cc4)c3c2)o1` (centres unmarked), the “%Inh” value stood at 1% with GRK4; 11% with GRK7; 73% in the assay on GSK3A; 19% with GSK3B (setting [1]); 29% with HASPIN; 6% in the assay with HCK. The “%Inh” value with HIPK1 is on record as 67%; in the assay on HIPK2 it was 56%; with HIPK3 it was 41%; in the assay with HIPK4, 33%.

As to `CN1c2ccc(NCc3ccc(F)cc3)cc2-c2c(cnn2C)S1(=O)=O`, the “%Inh” value in the assay with GRK4 amounted to 0%; in the assay with GRK7, 0%; in the assay with GSK3A, 22%; in the assay with GSK3B (setting [1]), 0%; with HASPIN, 37%; in the assay with HCK, 8%. Also, the “%Inh” value with HIPK1 turned out to be 6%; in the assay with HIPK2, 0%; in the assay with HIPK3 it was 0%; in the assay on HIPK4 it was 0%.

Consider `O=c1cc(N2CCOCC2)nc2n(Cc3cccc(Cl)c3Cl)c(C3CC3)nn12` [GSK2358994], for which the “%Inh” value in the assay on GRK4 was determined as 0%; with GRK7, 0%; in the assay on GSK3A, 4%; in the assay with GSK3B (setting [1]), 0%; in the assay with HASPIN it was 0%; in the assay with HCK, 0%. The “%Inh” value in the assay with HIPK1 stood at 16%; in the assay with HIPK2 it was 0%; in the assay with HIPK3, 16%; in the assay on HIPK4, 0%.

Take `COc1ccc(Nc2nccc(N3CCC(NC(=O)Nc4cccc(C(C)=O)c4)C3)n2)cc1` (centres unmarked) [GSK1379731]: the “%Inh” value was 0% with GRK4; 0% in the assay on GRK7; 22% in the assay with GSK3A; 7% with GSK3B (setting [1]); 17% in the assay with HASPIN; 0% in the assay on HCK. Besides, the “%Inh” value in the assay with HIPK1 came out at 0%; with HIPK2, 0%; in the assay with HIPK3, 1%; in the assay with HIPK4, 0%.

Regarding `CN1c2ccc(CNc3ccc(F)cc3)cc2-c2c(cnn2C)S1(=O)=O`, the “%Inh” value in the assay with GRK4 worked out at 0%; in the assay with GRK7, 0%; in the assay on GSK3A, 22%; in the assay with GSK3B (setting [1]), 0%; with HASPIN, 33%; with HCK it was 4%. For the same compound, the “%Inh” value with HIPK1 is given as 35%; in the assay on HIPK2, 0%; in the assay with HIPK3 it was 0%; with HIPK4 it was 0%.

With `COc1ccc(Nc2nccc(N3CCC(NC(=O)Nc4cc(C)ccc4C)C3)n2)cc1` (centres unmarked) [GSK1379741], the “%Inh” value is given as 0% in the assay with GRK4; 0% in the assay on GRK7; 0% in the assay on GSK3A; 18% in the assay with GSK3B (setting [1]); 0% in the assay with HASPIN; 0% in the assay with HCK. For the same compound, the “%Inh” value is on record as 0% in the assay on HIPK1, 0% with HIPK2, 16% in the assay with HIPK3 and 0% with HIPK4.

As for `COc1cc2ncn(-c3cc(OCc4sccc4Cl)c(C(N)=O)s3)c2cc1OC` [GSK448459], the “%Inh” value in the assay on GRK4 was found to be 30%; with GRK7 it was 0%; in the assay with GSK3A it was 0%; in the assay with GSK3B (setting [1]) it was 6%; in the assay with HASPIN, 5%; with HCK it was 0%. The “%Inh” value with HIPK1 is 44%; with HIPK2, 28%; in the assay with HIPK3, 23%; in the assay on HIPK4, 69%.

Turning to `NCCNS(=O)(=O)c1ccc(-c2ccnc3[nH]ccc23)cc1` [GSK977617], the “%Inh” value is 69% and 37% in the assay with GRK4 (1 µM); 92.1% and 90.1% with GRK7 (1 µM); 0% in the assay on GSK3A; 0% and 10% in the assay on GSK3B (concentration: 1 μM, replicates: in singlicate, 1 µM); 95.3% and 86% in the assay with HASPIN (1 µM); 0% in the assay on HCK. Moreover, the “%Inh” value in the assay on HIPK1 (1 µM) was 95.6% and 94.2%; in the assay with HIPK2 (1 µM), 96% and 89%; with HIPK3 (1 µM), 97.4% and 95.9%; with HIPK4 (1 µM) it was 77% and 64%.
